The source of these data is PubChem BioAssay (NCATS).

Records with an inconclusive call do not appear. Where a call stands in place of a potency, no number is given. The source made the active and inactive calls. Calls come from the whole dose curve; as a rule, active = well fitted cell-killing curve with a large enough effect; inconclusive = small, poorly fitted or top-dose-only effect; inactive = flat fitted curve, though single readings scatter.

The experiment can be described thus: qHTS of pediatric cancer cell lines to identify multiple opportunities for drug repurposing: Primary screen for DAOY cells (AID 1347090). Note: nearly all actives have a fitted effect of over 55% in size. The settings on record: DAOY medulloblastoma viability, CellTiter-Glo luminescence, 48 h; series mostly up to 46 µM. Put shortly:
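Viability measured as metabolically active cells via CellTiter-Glo luminescence following 48 hours of compound exposure, 11-point dilutions in confirmatory testing. 500-1,000 cells/well plated 5 hours before dosing; controls were DMSO and 2.3 µM bortezomib.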
For `CC(C)(S)[C@@H](N)C(=O)O`, the Potency entry was “inactive”.

Regarding `CC(C)[C@H](N)C(=O)OCCOCn1cnc2c(=O)[nH]c(N)nc21`, the Potency entry is “inactive”. For `Cc1ccc(C)c(OCCCC(C)(C)C(=O)O)c1`, the Potency entry is “inactive”. The entry for `CCC(C)(Oc1ccc(C2(c3ccc(OC(C)(CC)C(=O)O)cc3)CCCCC2)cc1)C(=O)O` (stereo not given) is “inactive”; for `O=C(OC1C[C@H]2CC[C@@H](C1)[N+]21CCCC1)C(O)(c1ccccc1)c1ccccc1` (stereo not given in full) it is “inactive”.
